Screening results as filed in PubChem BioAssay.
Pf Dd2 growth: inhibitors of Plasmodium falciparum Dd2 growth; AID 1159554; activity change, % at 10 µM; actives 2.3% (n = 94,000); P. falciparum Dd2 growth, SYBR Green, 72 h; active compounds read low; in the data active means activity change below about -80%; inconclusive means no clear call, values can overlap the other calls
T cruzi growth-1: T. cruzi proliferation inhibition | T. cruzi beta-gal in NIH3T3, GalScreen luminescence, 90 h | inhibition, % at 8.34 µM | actives 5.9% (n = 77,000) | AID 624255;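 active means mean inhibition above about 93%, with at least 55% of replicates each passing it, limit read from the data, passing the limit was not always enough; inconclusive means only one of those two conditions holds; inactive means neither condition holds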
C diff HTS: C. difficile growth inhibition. Clostridium difficile clinical isolate growth, OD600, 24 h; active compounds read low. growth activity, negative = inhibition, % at 16 µg/mL (by protocol). actives 0.25% (n = 86,000);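 active means mean growth activity at or below -80% and every replicate also at or below -80%; inconclusive means mean at or below -80% but some replicate above -80%; inactive means mean growth activity above -80%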
T cruzi growth-2: inhibitors of T. cruzi proliferation; actives 72% (n = 5,600); T. cruzi beta-gal in NIH3T3, GalScreen luminescence, 90 h; inhibition, % at 8.35 µM; shares compounds with T cruzi growth-1;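 active means mean replicate inhibition above about 95% and at least 55% of replicates individually reaching it, limit read from the data; inconclusive means only one of the two criteria is met; inactive means neither criterion is met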
T cruzi growth-3: inhibitors of T. cruzi proliferation. shares compounds with T cruzi growth-1. actives 21% (n = 5,600). T. cruzi beta-gal in NIH3T3, GalScreen luminescence, 90 h. inhibition, % at 2.09 µM;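 active means mean inhibition above about 95%, with at least 55% of replicates also reaching it, limit read from the data; inconclusive means meets just one of the two conditions; inactive means meets neither condition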
3T3 cytotox: kills mouse NIH/3T3 fibroblasts; shares compounds with T cruzi growth-1; NIH/3T3 viability, CellTiter-Glo ATP luminescence, 90 h; cytotoxicity (signal decrease), % at 8.35 µM; actives 14% (n = 5,600);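 active means mean signal decrease across replicates above about 35% based on untreated-well scatter, with enough replicates individually passing, limit read from the data; inconclusive means no rule stated though some were filed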
3T3 cytotox 2: kills mouse NIH/3T3 fibroblasts. shares compounds with T cruzi growth-1. NIH/3T3 viability, CellTiter-Glo ATP luminescence, 90 h. inhibition, % at 24.9 µM. actives 56% (n = 5,600). AID 651744;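 active means mean loss of cell viability signal at or above a set limit, and enough replicates individually reaching it; inconclusive means meets only the mean limit or only the replicate share; inactive means meets neither condition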
Numbers stand for hits; - = inactive; ? = inconclusive; . = not tested or not shown. This is a sample that favours compounds with a hit; in the whole collection about 6.8% have one here.

SMILES | Pf Dd2 growth | T cruzi growth-1 | C diff HTS | T cruzi growth-2 | T cruzi growth-3 | 3T3 cytotox | 3T3 cytotox 2
COc1ccc(C#Cc2ccc([C@@H]3[C@@H](CO)N4CCCCN(Cc5ccccc5F)C[C@@H]34)cc2)cc1 | - | - | - | . | . | . | .
COc1ccc(NC(=O)Nc2ccc3c(c2)C(=O)N([C@H](C)CO)C[C@H](C)[C@@H](CN(C)C(=O)Nc2ccc(OC)cc2)OCCCC[C@@H](C)O3)cc1 | - | - | . | . | . | . | .
CO[C@H]1CN(C)C(=O)c2ccc(NC(=O)C3CCOCC3)cc2OC[C@@H](C)N(C(=O)c2ccccc2)C[C@@H]1C | - | - | . | . | . | . | .
C[C@@H]1CCCCO[C@@H](CN(C)C(=O)C2CCCCC2)[C@@H](C)CN([C@H](C)CO)C(=O)c2cc(NC(=O)Cc3ccccc3)ccc2O1 | - | - | - | . | . | . | .
COc1ccc(NC(=O)N(C)C[C@H]2OCCCC[C@@H](C)Oc3ccc(NC(=O)C4CCCCC4)cc3C(=O)N([C@H](C)CO)C[C@@H]2C)cc1 | - | - | - | . | . | . | .
COc1ccc2c3c(n(C)c2c1)[C@H](CO)N(Cc1cc(F)ccc1F)CC31CCN(C(=O)C2CC2)CC1 | ? | . | - | . | . | . | .
N#C[C@H]1[C@@H](c2ccc(-c3ccc(F)cc3)cc2)[C@H](CO)N1c1nc(-c2ccccc2)cs1 | - | - | - | . | . | . | .
C[C@H](CO)N1C[C@H](C)[C@H](CN(C)C(=O)Nc2ccc3c(c2)OCO3)OCCCC[C@H](C)Oc2ccc(NC(=O)c3ccncc3)cc2C1=O | - | - | - | . | . | . | .
CO[C@@H]1CC[C@@H]2CCOc3ccc(C#N)cc3C(=O)N(C)C[C@H](C)C(=O)N(C)C[C@@H]1O2 | . | - | - | . | . | . | .
C[C@H](CO)N1C[C@H](C)[C@@H](CN(C)Cc2ccc(C(F)(F)F)cc2)OCCCC[C@H](C)Oc2ccc(N(C)C)cc2C1=O | - | 108 | - | 111 | - | - | 97
C[C@@H]1CN([C@H](C)CO)C(=O)c2cc(NC(=O)Nc3ccc(C(F)(F)F)cc3)ccc2O[C@@H]1CN(C)S(=O)(=O)c1cccs1 | - | ? | - | 107.8 | - | - | 40.1
C[C@H](CO)N1C[C@H](C)[C@H](CN(C)C(=O)Nc2cccc3ccccc23)OCCCC[C@H](C)Oc2ccc(NC(=O)NC3CCCCC3)cc2C1=O | - | . | - | . | . | . | .
Cc1cccc(-c2ccc([C@@H]3[C@H](CO)N4CCCCN(C(=O)NC(C)C)C[C@@H]34)cc2)c1 | - | 104 | - | 110 | - | - | 105
O=C1CSCN1c1ccccc1 | . | . | - | . | . | . | .
C[C@H]1CCCCO[C@@H](CN(C)Cc2ccc(C(F)(F)F)cc2)[C@@H](C)CN([C@@H](C)CO)C(=O)c2cc(NC(=O)Nc3ccc(F)cc3)ccc2O1 | - | - | . | . | . | . | .
COc1ccc(CN(C)C[C@H]2OCCCC[C@@H](C)Oc3ccc(NC(=O)C4CCCCC4)cc3C(=O)N([C@H](C)CO)C[C@H]2C)cc1 | - | 104 | . | 102 | - | - | 96
CCCC#Cc1ccc([C@@H]2[C@@H](C#N)N(C(=O)C3CCCC3)[C@H]2CO)cc1 | - | 102 | - | 96 | 102 | - | 39
C=CCOC(=O)[C@H]1[C@@H]2C(=O)O[C@@H](c3ccccc3)[C@@H](c3ccccc3)N2[C@@H](c2ccc(OCCOC(=O)[C@@H]3C[C@@H]4C(=O)N[C@@H](Cc5ccccc5)C(=O)N4[C@@H]3c3ccc(O)cc3)cc2)[C@]12C(=O)Nc1ccc(I)cc12 | . | . | - | . | . | . | .
COc1cccc(S(=O)(=O)N(C)C[C@H]2Oc3cc(C#CCN(C)C)ccc3S(=O)(=O)N([C@@H](C)CO)C[C@@H]2C)c1 | - | 108.2 | - | 113.5 | - | - | -
C[C@@H]1CCCCO[C@@H](CN(C)C(=O)c2ccncc2)[C@@H](C)CN([C@@H](C)CO)C(=O)c2cc(NC(=O)NC3CCCCC3)ccc2O1 | - | - | - | . | . | . | .
C[C@H](O)C#Cc1ccc2c(c1)O[C@H](CN(C)Cc1ccncc1)[C@@H](C)CN([C@H](C)CO)S2(=O)=O | - | - | - | . | . | . | .
OC[C@@H]1[C@@H](c2ccc(/C=C/c3ccccc3)cc2)[C@@H]2CN(Cc3cccnc3)CCCCN12 | - | ? | - | 104.0 | - | 45.9 | 103.3
C[C@@H]1CCCCO[C@@H](CN(C)S(=O)(=O)c2ccc(Cl)cc2)[C@H](C)CN([C@H](C)CO)C(=O)c2cc(NC(=O)Nc3ccc(C(F)(F)F)cc3)ccc2O1 | - | - | - | . | . | . | .
CCC(=O)N1C[C@H](C)[C@@H](OC)CN(C)C(=O)c2cc(NC(=O)NC3CCCC3)ccc2OC[C@@H]1C | - | . | - | . | . | . | .
C[C@@H]1CN([C@H](C)CO)C(=O)Cc2cc(N(C)C)ccc2O[C@H]1CN(C)Cc1ccc(C(F)(F)F)cc1 | - | 108 | - | - | - | - | -
